# In PubChem BioAssay AID1159580 (chemical genetic matrix, 2015):
# “And” between values parts separate entries of the source, which are not always exact repeats. Equal entries are not always repeated. The whole screen tested about 5,500 compounds, of which about 2,000 (36%) were called active. Not shown: some 18% with an inconclusive outcome. Some of the results follow. Unmarked numbers belong to inactive results. No stated cut-off is given here; in the data, active means normalized growth mostly below about 0.91 (no sharp cut-off); inconclusive means no clear call, values can overlap the other calls; inactive means mostly above about 0.92.
# Test: chemical genetic growth profiling, strain panel (AID 1159580);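 further: tested at 20 µM; growth read once vehicle control cultures reached saturation at 30 °C; 1 = growth at the plate median or of vehicle wells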
# Settings: S. cerevisiae deletion strains, growth OD
structure (smiles),measurement,setting,value
CC1CC[C@@]2(OC1)O[C@H]1CC3C4CC[C@@H]5C[C@@H](O)CC[C@]5(C)C4CC[C@]3(C)[C@H]1[C@@H]2C (stereo partly specified),normalized growth,"locus YAL013W, strain DEP1, stronger effect = lower value",1.03
same,normalized growth,"locus YAL021C, strain ccr4, stronger effect = lower value",1.05
same,normalized growth,"locus YAL026C, strain drs2, stronger effect = lower value",1.02
same,normalized growth,"locus YAL030W, strain snc1, stronger effect = lower value",1.03
same,normalized growth,"locus YBL061C, strain skt5, stronger effect = lower value",1.02
same,normalized growth,"locus YBR009C, strain hhf1, stronger effect = lower value",1.01
same,normalized growth,"locus YBR021W, strain FUR4, stronger effect = lower value",1.02
same,normalized growth,"locus YBR023C, strain chs3, stronger effect = lower value",1.05
same,normalized growth,"locus YBR171W, strain sec66, stronger effect = lower value",1.04
same,normalized growth,"locus YBR229C, strain ROT2, stronger effect = lower value",1.01
same,normalized growth,"locus YBR231C, strain swc5, stronger effect = lower value",1.02
same,normalized growth,"locus YBR279W, strain paf1, stronger effect = lower value",1.02
same,normalized growth,"locus YCL011C, strain gbp2, stronger effect = lower value",1.06
same,normalized growth,"locus YCL016C, strain dcc1, stronger effect = lower value",1.02
same,normalized growth,"locus YCL029C, strain bik1, stronger effect = lower value",1.01
same,normalized growth,"locus YCL061C, strain MRC1, stronger effect = lower value",1.02
same,normalized growth,"locus YCL069W, strain vba3, stronger effect = lower value",1.05
same,normalized growth,"locus YCR088W, strain abp1, stronger effect = lower value",1.03
same,normalized growth,"locus YDL005C, strain med2, stronger effect = lower value",1.03
same,normalized growth,"locus YDL035C, strain GPR1, stronger effect = lower value",1.07
same,normalized growth,"locus YDL040C, strain nat1, stronger effect = lower value",1.02
same,normalized growth,"locus YDL074C, strain BRE1, stronger effect = lower value",1.11
same,normalized growth,"locus YDL101C, strain DUN1, stronger effect = lower value",1.02
same,normalized growth,"locus YDL134C, strain PPH21, stronger effect = lower value",1.03
same,normalized growth,"locus YDL185W, strain tfp1, stronger effect = lower value",1
same,normalized growth,"locus YDL192W, strain arf1, stronger effect = lower value",1.01
same,normalized growth,"locus YDR001C, strain nth1, stronger effect = lower value",1.05
same,normalized growth,"locus YDR069C, strain doa4, stronger effect = lower value",1.06
same,normalized growth,"locus YDR101C, strain arx1, stronger effect = lower value",1.01
same,normalized growth,"locus YDR137W, strain rgp1, stronger effect = lower value",0.984
same,normalized growth,"locus YDR150W, strain NUM1, stronger effect = lower value",1.03
same,normalized growth,"locus YDR159W, strain sac3, stronger effect = lower value",1.01
same,normalized growth,"locus YDR162C, strain NBP2, stronger effect = lower value",1.04
same,normalized growth,"locus YDR195W, strain ref2",1.17 [resistant] (active)
same,normalized growth,"locus YDR297W, strain sur2, stronger effect = lower value",1.02
same,normalized growth,"locus YDR318W, strain mcm21, stronger effect = lower value",1.01
same,normalized growth,"locus YDR334W, strain swr1, stronger effect = lower value",1.05
same,normalized growth,"locus YDR335W, strain msn5, stronger effect = lower value",1.06
same,normalized growth,"locus YDR388W, stronger effect = lower value",1.02
same,normalized growth,"locus YDR392W, strain spt3, stronger effect = lower value",1.03
same,normalized growth,"locus YDR502C, strain sam2, stronger effect = lower value",0.997
same,normalized growth,"locus YEL003W, strain gim4, stronger effect = lower value",1.08
same,normalized growth,"locus YEL037C, strain rad23, stronger effect = lower value",1.2 [resistant] (active)
same,normalized growth,"locus YEL061C, strain CIN8 (second series), stronger effect = lower value",1.08
same,normalized growth,"locus YER015W, strain faa2, stronger effect = lower value",1.03
same,normalized growth,"locus YER016W, strain bim1, stronger effect = lower value",1.02
same,normalized growth,"locus YER110C, stronger effect = lower value",0.997
same,normalized growth,"locus YER111C, strain swi4, stronger effect = lower value",1.28 [resistant] (active)
same,normalized growth,"locus YER155C, strain BEM2 (second series), stronger effect = lower value",1.09
same,normalized growth,"locus YER155C, strain BEM2, stronger effect = lower value",1
same,normalized growth,"locus YER167W, strain BCK2, stronger effect = lower value",1.02
same,normalized growth,"locus YFR010W, strain ubp6, stronger effect = lower value",1.06
same,normalized growth,"locus YGL078C, strain dbp3, stronger effect = lower value",1.02
same,normalized growth,"locus YGL086W, strain mad1, stronger effect = lower value",1
same,normalized growth,"locus YGL167C, strain pmr1, stronger effect = lower value",1.02
same,normalized growth,"locus YGL173C, strain kem1, stronger effect = lower value",1.02
same,normalized growth,"locus YGL227W, strain vid30, stronger effect = lower value",1.03
same,normalized growth,"locus YGL240W, strain doc1, stronger effect = lower value",1.02
same,normalized growth,"locus YGL248W, strain PDE1, stronger effect = lower value",1.06
same,normalized growth,"locus YGL253W, strain hxk2, stronger effect = lower value",1.07
same,normalized growth,"locus YGR135W, strain pre9, stronger effect = lower value",1.01
same,normalized growth,"locus YGR252W, strain gcn5, stronger effect = lower value",1.05
same,normalized growth,"locus YHR013C, strain ard1, stronger effect = lower value",1.04
same,normalized growth,"locus YHR027C, strain rpn1, stronger effect = lower value",1.03
same,normalized growth,"locus YHR030C, strain SLT2, stronger effect = lower value",0.965
same,normalized growth,"locus YHR079C, strain IRE1 (second series), stronger effect = lower value",0.993
same,normalized growth,"locus YHR079C, strain IRE1, stronger effect = lower value",0.97
same,normalized growth,"locus YHR094C, strain hxt1, stronger effect = lower value",1.01
same,normalized growth,"locus YHR129C, strain ARP1, stronger effect = lower value",1.05
same,normalized growth,"locus YHR142W, strain chs7, stronger effect = lower value",1.18 [resistant] (active)
same,normalized growth,"locus YIL066C, strain RNR3, stronger effect = lower value",1.03
same,normalized growth,"locus YIL073C, strain SPO22, stronger effect = lower value",1.12
same,normalized growth,"locus YIL125W, strain kgd1, stronger effect = lower value",0.999
same,normalized growth,"locus YIR030C, strain dcg1, stronger effect = lower value",1
same,normalized growth,"locus YJL092W, strain hpr5, stronger effect = lower value",1.02
same,normalized growth,"locus YJL095W, strain BCK1 (second series), stronger effect = lower value",1.01
same,normalized growth,"locus YJL095W, strain BCK1, stronger effect = lower value",1.06 and 0.993
same,normalized growth,"locus YJL115W, strain asf1, stronger effect = lower value",1.03
same,normalized growth,"locus YJL134W, strain LCB3, stronger effect = lower value",1.02
same,normalized growth,"locus YJL154C, strain vps35, stronger effect = lower value",1.11 [resistant] (active)
same,normalized growth,"locus YJL164C, strain tpk1, stronger effect = lower value",1.02
same,normalized growth,"locus YJL166W, strain qcr8, stronger effect = lower value",1.02
same,normalized growth,"locus YJL168C, strain set2, stronger effect = lower value",0.988
same,normalized growth,"locus YJL187C, strain SWE1 (second series), stronger effect = lower value",1.04
same,normalized growth,"locus YJL187C, strain SWE1, stronger effect = lower value",1.01
same,normalized growth,"locus YJR043C, strain POL32, stronger effect = lower value",1.05
